PubChem BioAssay AID618 (Sanford-Burnham Center for Chemical Genomics, 2007)
Screen size: about 87,000 compounds; about 540 (0.62%) were called active. The rule behind the calls is not given here. For the sample, actives were picked, then their nearest neighbours and some compounds at random. Measured potencies and affinities stand elsewhere.

Experiment: inhibitors of MT1-MMP promoter transcription, cell-based, luciferase reporter, luminescence (AID 618);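 note: actives suppress MT1-MMP promoter-driven transcription so potencies describe inhibitors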
Details: MT1-MMP promoter luciferase reporter cells

Question: For CC(C)(C)c1ccc(OCc2nc(-c3ccccn3)no2)c(Br)c1, which outcome is on record?
Answer: The outcome was “inactive”.

Question: With O=C(Nc1ccccc1C(=O)OCn1nnc2ccccc2c1=O)c1ccco1 as the compound, how does the outcome read?
Answer: The outcome was “inactive”.

Question: With CCCCOC(=O)C(C)Nc1n[nH]c(=S)[nH]c1=O (stereo unspecified) as the compound, how does the outcome read?
Answer: The outcome was “inactive”.

Question: For CC1=C(C)C(=O)N(c2ccc(C(=O)O)cc2)C1=O, which outcome is on record?
Answer: The outcome was “inactive”.

Question: With Cc1csc2nc(CSc3nc4ccccc4o3)cn12 as the compound, how does the outcome read?
Answer: The outcome was “inactive”.

Question: Which outcome does the source give for Nc1nc2ccc(-c3nc4ccccc4o3)cc2s1 here?
Answer: Its outcome is “inactive”.

Question: With O=C(c1cccc(Cl)c1)N1CCN(c2ccccn2)CC1 as the compound, how does the outcome read?
Answer: The outcome was “inactive”.

Question: For O=C(OCc1ccccn1)c1ccc(COc2ccccc2Cl)o1, which outcome is on record?
Answer: The outcome was “inactive”.

Question: For Cc1ccc(S(=O)(=O)N2C(=S)SCC2(C)C)cc1, which outcome is on record?
Answer: The outcome was “inactive”.

Question: For CCCOc1ccc(C(CC(=O)O)NC(=O)C23CC4CC(CC(C4)C2)C3)cc1 (stereo unspecified), which outcome is on record?
Answer: Its outcome is “inactive”.

Question: With Cc1c(C(=O)OC(C)CCN(C)C)oc2ccccc12 (stereo unspecified) as the compound, how does the outcome read?
Answer: Its outcome is “inactive”.

Question: For Cc1ccc(NC(=O)c2ccccc2)s1, which outcome is on record?
Answer: Its outcome is “active”.

Question: Which outcome does the source give for O=C1C(=O)c2ccc(-c3ccccc3)cc2-c2ccccc21 here?
Answer: Its outcome is “inactive”.

Question: With Nc1ccc(-c2nc3ccccc3[nH]2)cc1 as the compound, how does the outcome read?
Answer: The outcome was “inactive”.

Question: For COc1ccc(C(=O)NC(=O)Nc2cc(C)ccn2)cc1, which outcome is on record?
Answer: The outcome was “active”.

Question: Which outcome does the source give for COc1ccc(OC)c(C(C)NC=O)c1 (stereo unspecified) here?
Answer: Its outcome is “inactive”.

Question: For CS(=O)(=O)N1CCC(C(=O)N2CCc3ccccc3C2)CC1, which outcome is on record?
Answer: Its outcome is “inactive”.

Question: For Cc1ccc(N=Cc2ccc(N(C)C)cc2)cc1, which outcome is on record?
Answer: Its outcome is “inactive”.

Question: With O=C(c1cc(-c2cccc(O)c2)on1)N1CCOCC1 as the compound, how does the outcome read?
Answer: Its outcome is “inactive”.

Question: For O=C(CCl)Nc1cc(-c2ccccc2)nn1-c1ccccc1, which outcome is on record?
Answer: The outcome was “active”.

Question: For CC(C)Cn1c(N)c(C(=O)COC(=O)c2cc(C(F)(F)F)nc3ccccc23)c(=O)n(C)c1=O, which outcome is on record?
Answer: The outcome was “inactive”.

Question: For CN1CC=C2C(C#N)=C(N)C(C#N)(C#N)[C@H](c3ccoc3)[C@H]2C1, which outcome is on record?
Answer: The outcome was “inactive”.

Question: Which outcome does the source give for COc1ccc(-c2nc(-c3cccc(C)c3)no2)cc1OC here?
Answer: The outcome was “inactive”.

Question: With COc1ccccc1N1CCN(c2ncnc3c2oc2ccccc23)CC1 as the compound, how does the outcome read?
Answer: Its outcome is “inactive”.

Question: With CN(C)CCCNC(=O)c1ccc(-c2ccccc2)cc1 as the compound, how does the outcome read?
Answer: The outcome was “inactive”.

Question: For CCOC(=O)c1[nH]c(C)c(C(=O)Nc2ccccc2C)c1C, which outcome is on record?
Answer: Its outcome is “active”.

Question: With Cc1ccc(NC(=O)Cc2cn3ccsc3n2)nc1 as the compound, how does the outcome read?
Answer: Its outcome is “inactive”.

Question: Which outcome does the source give for COc1ccccc1-c1coc2c(CN3CCN(CCO)CC3)c(O)ccc2c1=O here?
Answer: The outcome was “inactive”.

Question: For COC(=O)c1ccc(OC(=O)c2ccc(OCc3c(C)noc3C)c(OC)c2)cc1, which outcome is on record?
Answer: The outcome was “inactive”.

Question: With COc1ccc(CCN(Cc2cc3cccc(C)c3[nH]c2=O)C(=O)NC2CCCCC2)cc1OC as the compound, how does the outcome read?
Answer: Its outcome is “inactive”.

Question: For CCc1ccc2oc(-c3cc(N)ccc3O)nc2c1, which outcome is on record?
Answer: The outcome was “active”.

Question: With Nc1ccc2c(c1)C(=O)C(=O)c1ccccc1-2 as the compound, how does the outcome read?
Answer: Its outcome is “active”.

Question: For Cc1ccc(CN(c2ccc(C(=O)NCc3ccccn3)cc2)S(C)(=O)=O)cc1, which outcome is on record?
Answer: Its outcome is “inactive”.

Question: Which outcome does the source give for Cc1nc2ncnn2c(Nc2ccc3c(c2)OCO3)c1Cc1ccccc1 here?
Answer: Its outcome is “inactive”.

Question: Which outcome does the source give for CN1/C(=C\C(=O)COC(=O)CN2C(=O)C3CC=CCC3C2=O)C(C)(C)c2ccccc21 (stereo unspecified) here?
Answer: The outcome was “inactive”.

Question: For c1ccc(N2CCN(c3nc4cc5c(cc4s3)OCO5)CC2)cc1, which outcome is on record?
Answer: Its outcome is “inactive”.
